# Results filed as inconclusive are left out. Activity calls are given as the source filed them. The calls were made as follows, unless noted: active = hit-call score of the fitted dose curve at least 0.9, where 1 is the maximum; inactive = score below 0.9.
# What was measured:
# [1] = biological target: Androgen receptor (Homo sapiens) (UniProt P10275); test: ATG_AR_TRANS: Attagene TRANS-FACTORIAL HepG2 Assay for human Androgen Receptor (AR) (AID 2282973; active = hit-call score of the fitted dose curve at least 0.9, where 1 is the maximum); settings: HepG2 Attagene TRANS-FACTORIAL AR reporter transcription
# How it was run: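 Chimeric nuclear receptor–Gal4 activity was assessed in human HepG2 hepatocytes after 24 h chemical dosing. Induced reporter mRNA was detected via labelled RT-PCR fragments on capillary electrophoresis, and gain of signal was analysed against DMSO.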
# [2] = biological target: CCAAT/enhancer-binding protein beta (Homo sapiens) (UniProt P17676); test: ATG_C_EBP_CIS: Attagene CIS-FACTORIAL HepG2 Assay for human CCAAT/Enhancer Binding Protein (C/EBP) beta (AID 2282927); settings: HepG2 Attagene cis-factorial transcription factor reporter; actives raise or lower the signal
# How it was run: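 Endogenous C/EBPb-driven reporter transcripts measured in transfected human HepG2 cells at 24 h via RT-PCR and capillary electrophoresis of labelled fragments. Activity fitted in both directions relative to DMSO baseline.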
# [3] = ATG_CMV_CIS: Attagene CIS-FACTORIAL HepG2 Assay for human CMV (Internal Marker) (AID 2282928); settings: HepG2 CMV promoter reporter, transcription factor profiling; actives raise or lower the signal;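 also: endpoint acts as a background internal control marker rather than a target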
# How it was run: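 Readout: fluorescent reporter cDNA fragments separated by capillary electrophoresis after RT-PCR and HpaI cut. Cells: HepG2 carrying transfected cis-promoter reporter constructs, dosed 24 h. Endpoint serves as background internal-marker control, fit bidirectionally versus DMSO.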
# [4] = ATG_DR4_LXR_CIS: Attagene CIS-FACTORIAL HepG2 Assay for human Liver X Receptor (LXR), DR4 submotif (AID 2282929); settings: HepG2 Attagene DR4 cis-reporter, mRNA transcription; actives raise or lower the signal
# How it was run: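 Measures endogenous transcription factor activity via a DR4-driven reporter transcript in human HepG2 cells. Compounds incubated 24 h; mRNA quantified by RT-PCR and capillary electrophoresis, analysed as gain or loss of signal versus DMSO.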
# [5] = ATG_AP_1_CIS: Attagene CIS-FACTORIAL HepG2 Assay for human Activator Protein 1 (AP-1) (AID 2282931); settings: HepG2 Attagene cis-factorial AP-1 reporter mRNA; actives raise or lower the signal
# How it was run: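 Bidirectional concentration-response fitting against DMSO controls. Underlying signal: reporter mRNA from cis-promoter constructs in transiently transfected HepG2, measured after 24 h by RT-PCR and capillary electrophoresis.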
# [6] = ATG_AP_2_CIS: Attagene CIS-FACTORIAL HepG2 Assay for human Activator Protein 2 (AP-2) (AID 2282932); settings: HepG2 AP-2 cis-reporter, Attagene transcription factor profiling; actives raise or lower the signal
# How it was run: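 Transiently transfected HepG2 cells are exposed to chemical for 24 h. Reporter transcripts are then measured as fluorescence following RT-PCR and capillary separation, and gain- or loss-of-signal is fitted relative to DMSO.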
# [7] = ATG_BRE_CIS: Attagene CIS-FACTORIAL HepG2 Assay for human Bone Morphogenetic Protein (BMP) Response Element (BRE) (AID 2282933); settings: HepG2 BMP response element reporter, Attagene transcription factor profiling; actives raise or lower the signal
# How it was run: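 Fluorescence-labelled reporter cDNA fragments, separated by capillary electrophoresis, gave the signal for this component of a 52-readout multiplex. HepG2 cells were transfected, exposed to chemicals for 24 h, and compared with DMSO using bidirectional fitting.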
# [8] = biological target: Transcription factor E2F1 (Homo sapiens) (UniProt Q01094); test: ATG_E2F_CIS: Attagene CIS-FACTORIAL HepG2 Assay for human E2F Transcription Factor 1 (AID 2282935); settings: HepG2 Attagene cis-reporter, E2F reporter RNA transcripts; actives raise or lower the signal
# How it was run: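 Fluorescent RT-PCR products, digested with HpaI for 2 h at 37 C, are separated by capillary electrophoresis. Source RNA comes from transfected HepG2 cultures treated for 24 h.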
# [9] = ATG_E_Box_CIS: Attagene CIS-FACTORIAL HepG2 Assay for human Enhancer Box (E-box) (AID 2282936); settings: HepG2 E-box cis-reporter transcription, actives raise or lower the signal
# How it was run: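 Fluorescent reporter fragments separated by capillary electrophoresis gave the signal; mRNA came from HepG2 cells transfected with cis-element reporters and treated 24 h. Curves fitted bidirectionally relative to DMSO controls.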
# [10] = ATG_M_61_CIS: Attagene CIS-FACTORIAL HepG2 Assay for M61 Transcription Factor (Internal Marker) (AID 2282937); settings: HepG2 Attagene CIS-FACTORIAL M61 internal marker reporter; actives raise or lower the signal
# How it was run: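 Fluorescence from labelled cDNA fragments, separated by capillary electrophoresis, quantifies reporter induction. HepG2 cells bearing transiently transfected cis-promoter MRTUs were incubated with test chemical for 24 h; DMSO defined baseline for gain/loss fitting.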
# [11] = ATG_EGR_CIS: Attagene CIS-FACTORIAL HepG2 Assay for human Early Growth Response 1 (EGR1) (AID 2282938); settings: HepG2 Attagene CIS-FACTORIAL EGR reporter mRNA; actives raise or lower the signal
# How it was run: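 Cell-based multiplex transcription assay: HepG2 carrying transfected cis-element reporter units, 24 h chemical treatment. Fluorescence from capillary electrophoresis of RT-PCR products gives mRNA levels; fitting is bidirectional relative to DMSO.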
# [12] = ATG_Ets_CIS: Attagene CIS-FACTORIAL HepG2 Assay for human Erythroblast Transformation Specific (ETS) (AID 2282941); settings: HepG2 ETS cis-reporter transcription, actives raise or lower the signal
# How it was run: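 RT-PCR/capillary electrophoresis fluorescence read-out of reporter mRNA; HepG2 transient multi-reporter transfection; 24 h compound exposure; gain or loss of signal fitted bidirectionally relative to DMSO.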
# [13] = ATG_GATA_CIS: Attagene CIS-FACTORIAL HepG2 Assay for human GATA Binding Protein (AID 2282944); settings: HepG2 GATA cis-element reporter, Attagene multiplex mRNA; actives raise or lower the signal
# How it was run: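 Cells: HepG2, transiently transfected with cis-regulated reporter transcription units. Exposure: 24 h. Detection: RT-PCR plus capillary electrophoresis of FAM-labeled fragments. Analysis: bidirectional, DMSO as baseline.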
# [14] = ATG_GLI_CIS: Attagene CIS-FACTORIAL HepG2 Assay for human Zinc Finger Protein GLI1 (AID 2282945); settings: HepG2, Attagene cis-factorial reporter mRNA, GLI element; actives raise or lower the signal
# How it was run: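 Bidirectional curve fits relative to DMSO, using reporter mRNA levels from RT-PCR plus capillary electrophoresis. Cells were HepG2 transiently carrying cis-regulated reporter constructs, harvested 24 h after dosing.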
# [15] = ATG_ISRE_CIS: Attagene CIS-FACTORIAL HepG2 Assay for human Interferon Regulatory Factor 1 (IRF1) binding to an Interferon-Stimulated Response Element (ISRE) (AID 2282948); settings: HepG2 ISRE cis-reporter (Attagene), mRNA transcription readout; actives raise or lower the signal
# How it was run: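 Read-out: fluorescent RT-PCR products resolved by capillary electrophoresis, reporting endogenous transcription factor activity via ISRE-driven reporter mRNA in transfected HepG2 cells dosed for 24 h; gain or loss fitted relative to DMSO.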
# [16] = ATG_M_32_CIS: Attagene CIS-FACTORIAL HepG2 Assay for M32 Transcription Factor (Internal Marker) (AID 2282949); settings: HepG2 Attagene cis-factorial M32 reporter, mRNA; actives raise or lower the signal;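 also: background control marker of the multiplexed CIS panel rather than a real target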
# How it was run: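 Using DMSO as baseline, bidirectional curve fits were applied to reporter mRNA signals. These came from transiently transfected HepG2 cells exposed for 24 h, with RNA analysed by RT-PCR, FAM primer extension, HpaI digestion and CE.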
# [17] = ATG_M_06_CIS: Attagene CIS-FACTORIAL HepG2 Assay for M06 Transcription Factor (Internal Marker) (AID 2282950); settings: HepG2 Attagene CIS-FACTORIAL M06 internal marker reporter; actives raise or lower the signal
# How it was run: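 Measured 24 h post-dosing in transiently transfected HepG2 cells, this internal-marker endpoint reports reporter mRNA via RT-PCR with fluorescent primer extension and capillary electrophoresis. DMSO served as negative control and baseline for bidirectional fitting.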
# [18] = ATG_MRE_CIS: Attagene CIS-FACTORIAL HepG2 Assay for human Metal Responsive Element (MRE) (AID 2282954); settings: HepG2 MRE cis-reporter transcription, Attagene multiplex; actives raise or lower the signal
# How it was run: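 Multiplexed cis-reporter assay in human HepG2 liver cells, 24 h incubation with test chemical. Reporter transcripts measured by RT-PCR and capillary electrophoresis; values from bidirectional curve fitting versus DMSO.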
# [19] = ATG_PXRE_CIS: Attagene CIS-FACTORIAL HepG2 Assay for human Pregnane X Receptor Element (PXRE) (AID 2282957); settings: HepG2 Attagene CIS-FACTORIAL PXRE reporter, mRNA; actives raise or lower the signal
# How it was run: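 Bidirectional activity, baselined to DMSO, derived from reporter mRNA fluorescence (RT-PCR plus capillary electrophoresis) in HepG2 cells bearing cis-promoter reporter units, 24 h exposure.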
# [20] = ATG_Sox_CIS: Attagene CIS-FACTORIAL HepG2 Assay for human SRY-box transcription factor (SOX) (AID 2282960); settings: HepG2 Attagene cis-factorial SOX reporter, mRNA; actives raise or lower the signal
# How it was run: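 After 24 h of chemical treatment, transfected HepG2 reporter cells are lysed for total RNA. Transcript levels come from RT-PCR with labelled primer extension and capillary electrophoresis, analysed bidirectionally versus DMSO.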
# Sequence of CCAAT/enhancer-binding protein beta (Homo sapiens) (P17676 whole entry, looked up, the tested form may be a part): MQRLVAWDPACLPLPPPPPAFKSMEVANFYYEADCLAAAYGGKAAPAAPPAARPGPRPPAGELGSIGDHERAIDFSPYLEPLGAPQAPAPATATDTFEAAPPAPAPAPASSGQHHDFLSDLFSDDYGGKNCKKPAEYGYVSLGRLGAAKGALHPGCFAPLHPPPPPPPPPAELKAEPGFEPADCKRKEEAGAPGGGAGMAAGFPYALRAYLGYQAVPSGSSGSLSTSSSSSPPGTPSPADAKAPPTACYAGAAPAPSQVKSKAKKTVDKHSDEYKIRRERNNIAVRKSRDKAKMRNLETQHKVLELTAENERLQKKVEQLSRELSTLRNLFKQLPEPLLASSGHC
# Sequence of Transcription factor E2F1 (Homo sapiens) (Q01094 whole entry, looked up): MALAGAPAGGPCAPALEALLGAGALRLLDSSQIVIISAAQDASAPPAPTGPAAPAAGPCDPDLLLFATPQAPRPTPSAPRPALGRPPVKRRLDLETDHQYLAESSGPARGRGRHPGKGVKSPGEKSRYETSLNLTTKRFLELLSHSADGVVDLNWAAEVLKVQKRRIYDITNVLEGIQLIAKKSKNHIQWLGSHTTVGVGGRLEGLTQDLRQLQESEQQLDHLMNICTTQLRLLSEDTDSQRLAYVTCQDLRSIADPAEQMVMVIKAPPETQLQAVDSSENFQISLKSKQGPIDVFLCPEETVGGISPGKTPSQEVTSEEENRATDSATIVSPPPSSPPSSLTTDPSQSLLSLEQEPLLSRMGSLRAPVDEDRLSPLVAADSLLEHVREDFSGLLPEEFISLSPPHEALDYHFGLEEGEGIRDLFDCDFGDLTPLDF
# Sequence of Androgen receptor (Homo sapiens) (P10275 whole entry, looked up, the tested form may be a part): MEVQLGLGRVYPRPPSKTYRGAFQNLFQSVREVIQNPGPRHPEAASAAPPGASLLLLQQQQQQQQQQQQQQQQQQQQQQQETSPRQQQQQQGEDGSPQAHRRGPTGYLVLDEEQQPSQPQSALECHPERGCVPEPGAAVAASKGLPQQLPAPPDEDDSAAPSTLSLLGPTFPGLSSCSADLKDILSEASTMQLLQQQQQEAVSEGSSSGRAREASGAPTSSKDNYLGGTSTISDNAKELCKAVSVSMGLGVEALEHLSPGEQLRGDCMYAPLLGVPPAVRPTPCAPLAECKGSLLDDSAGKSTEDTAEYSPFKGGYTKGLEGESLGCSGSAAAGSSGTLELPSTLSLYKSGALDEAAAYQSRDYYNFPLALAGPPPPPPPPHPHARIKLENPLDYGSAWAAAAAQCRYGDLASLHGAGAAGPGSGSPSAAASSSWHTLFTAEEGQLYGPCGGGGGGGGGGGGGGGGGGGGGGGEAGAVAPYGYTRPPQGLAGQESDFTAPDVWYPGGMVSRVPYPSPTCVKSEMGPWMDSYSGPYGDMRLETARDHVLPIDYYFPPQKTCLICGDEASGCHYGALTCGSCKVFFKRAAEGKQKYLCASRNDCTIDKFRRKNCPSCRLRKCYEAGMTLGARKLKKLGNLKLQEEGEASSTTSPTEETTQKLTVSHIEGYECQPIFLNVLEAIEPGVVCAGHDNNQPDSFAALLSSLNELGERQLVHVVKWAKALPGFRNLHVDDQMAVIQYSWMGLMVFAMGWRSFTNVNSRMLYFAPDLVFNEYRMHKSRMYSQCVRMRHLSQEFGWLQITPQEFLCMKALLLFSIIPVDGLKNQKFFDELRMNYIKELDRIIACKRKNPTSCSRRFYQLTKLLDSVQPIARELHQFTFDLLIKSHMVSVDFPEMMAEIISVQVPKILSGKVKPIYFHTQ
compound,measurement,setting,value
CCCCC1CCC(O)CC1 (stereo unspecified),outcome,[1],inactive
O=C(O)CCCc1ccc(N(CCCl)CCCl)cc1,outcome,[2],inactive
same,outcome,[3],inactive
same,AC50,[4],112 µM (active)
same,outcome,[5],inactive
same,outcome,[6],inactive
same,outcome,[7],inactive
same,outcome,[8],inactive
same,outcome,[9],inactive
same,outcome,[10],inactive
same,outcome,[11],inactive
same,outcome,[12],inactive
same,outcome,[13],inactive
same,outcome,[14],inactive
same,outcome,[15],inactive
same,outcome,[16],inactive
same,outcome,[17],inactive
same,outcome,[18],inactive
same,outcome,[19],inactive
same,outcome,[20],inactive
ClCCCCCCCl,outcome,[2],inactive
same,outcome,[3],inactive
same,outcome,[4],inactive
same,outcome,[5],inactive
same,outcome,[6],inactive
same,outcome,[7],inactive
same,outcome,[8],inactive
same,outcome,[9],inactive
same,outcome,[10],inactive
same,outcome,[11],inactive
same,outcome,[12],inactive
same,outcome,[13],inactive
same,outcome,[14],inactive
same,outcome,[15],inactive
same,outcome,[16],inactive
same,outcome,[17],inactive
same,outcome,[18],inactive
same,outcome,[19],inactive
same,outcome,[20],inactive
CC1(C)C(=O)NC(=O)NC1=O,outcome,[2],inactive
same,outcome,[3],inactive
same,outcome,[4],inactive
same,outcome,[5],inactive
same,outcome,[6],inactive
same,outcome,[7],inactive
same,outcome,[8],inactive
same,outcome,[9],inactive
same,outcome,[10],inactive
same,outcome,[11],inactive
same,outcome,[12],inactive
same,outcome,[13],inactive
same,outcome,[14],inactive
same,outcome,[15],inactive
same,outcome,[16],inactive
same,outcome,[17],inactive
same,outcome,[18],inactive
same,outcome,[19],inactive
same,outcome,[20],inactive
Nc1ccc(Cl)c(Cl)c1,outcome,[2],inactive
same,outcome,[3],inactive
same,AC50,[4],134 µM (active)
same,outcome,[5],inactive
same,outcome,[6],inactive
same,outcome,[7],inactive
same,outcome,[8],inactive
same,outcome,[9],inactive
same,outcome,[10],inactive
same,outcome,[11],inactive
same,outcome,[12],inactive
same,outcome,[13],inactive
same,outcome,[14],inactive
same,AC50,[15],135 µM (active)
same,outcome,[16],inactive
same,outcome,[17],inactive
same,outcome,[18],inactive
same,outcome,[19],inactive
same,outcome,[20],inactive
CC(C)(C)C(=O)CCl,outcome,[2],inactive
same,outcome,[3],inactive
same,AC50,[4],55.2 µM (active)
same,outcome,[5],inactive
same,outcome,[6],inactive
same,outcome,[7],inactive
same,outcome,[8],inactive
same,AC50,[9],45.2 µM (active)
same,outcome,[10],inactive
same,outcome,[11],inactive
same,outcome,[12],inactive
same,outcome,[13],inactive
same,outcome,[14],inactive
same,outcome,[15],inactive
same,outcome,[16],inactive
same,outcome,[17],inactive
same,AC50,[18],77.1 µM (active)
same,outcome,[19],inactive
same,outcome,[20],inactive

# — PubChem BioAssay (EPA / NIEHS)
